Data from the supplement of paper PMC12297408.
Counter-ions that a name gives are not always drawn. In all, about 1,300 compounds went through this assay and about 40 (3%) showed activity. This excerpt belongs to a sample that is enriched for actives. Values without a mark were called inactive.

Tested on: Plasmodium falciparum NF54/iGP1_RE9H ulg8 stage V gametocytes
Experiment: gametocyte viability (luciferase signal relative to DMSO control) (% of DMSO control); higher = less gametocytocidal activity, active = 50 or less
Conditions: exposure time: 72 h
Procedure, shortened: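 Gametocyte viability is reported relative to the average of DMSO vehicle wells on the same plate. The assay used day-12 stage V NF54/iGP1_RE9Hulg8 gametocytes at ~2.5% gametocytemia and 3% hematocrit, in 0.5% Albumax II medium, added to 96-well plates of compounds spotted in nanolitre volumes for final 10 µM or 1 µM, one well each. After 72 h at 37 °C, 90 µl was mixed with 10 µl D-luciferin (30 mg/ml), and luminescence was recorded with an IVIS Lumina II.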

Row | Compound | gametocyte viability (concentration: 1 µM) | gametocyte viability (concentration: 10 µM)
1 | Cc1ccccc1C(OCCN(C)C)c1ccccc1 (stereo not drawn) [Orphenadrine hydrochloride] | 84.4 | 87.5
2 | NC(=O)C(c1ccccc1)(c1ccccc1)[C@@H]1CCN(CCc2ccc3c(c2)CCO3)C1 [Darifenacin hydrobromide] | 81.7 | 84.2
3 | CN1CCN(C(c2ccccc2)c2ccc(Cl)cc2)CC1 (stereo not drawn) [Chlorcyclizine hydrochloride] | 96.9 | 91.7
4 | COc1cccc(OC)c1C(=O)N[C@@H]1C(=O)N2[C@@H]1SC(C)(C)[C@@H]2C(=O)O [Methicillin sodium] | 83.4 | 83.1
5 | C[C@@H](O)[C@H]1C(=O)N2C(C(=O)O)=C(SCCNC=N)C[C@H]12 [Imipenem] | 88.8 | 87.5
6 | CCN(CC)CCOc1ccc(C(=C(Cl)c2ccccc2)c2ccccc2)cc1 [Clomiphene citrate (Z,E)] | 82.4 | 95.2
7 | N#CC(c1ccc(Cl)cc1)c1c(Cl)cc(-n2ncc(=O)[nH]c2=O)cc1Cl (stereo not drawn) [Diclazuril] | 92.9 | 91.4
8 | COc1cc(-c2ccc(N=Nc3ccc4c(S(=O)(=O)O)cc(S(=O)(=O)O)c(N)c4c3O)c(OC)c2)ccc1N=Nc1ccc2c(S(=O)(=O)O)cc(S(=O)(=O)O)c(N)c2c1O [Chicago sky blue 6B] | 80.1 | 82.1
9 | COc1cccc2c1C(=O)c1c(O)c3c(c(O)c1C2=O)C[C@@](O)(C(C)=O)C[C@@H]3O[C@H]1C[C@H](N)[C@H](O)[C@H](C)O1 [Daunorubicin hydrochloride] | 69.8 | 7.37 (active)
10 | Cc1c(N(C)C)c(=O)n(-c2ccccc2)n1C [Amidopyrine] | 99 | 95.3
11 | OCCN1CCN(CC/C=C2/c3ccccc3Sc3ccc(Cl)cc32)CC1 [Zuclopenthixol hydrochloride] | 100 | 95.8
12 | CN/C(=N\CCSCc1nc[nH]c1C)NC#N [Cimetidine] | 100 | 94.5
13 | CCCCC(=O)N(Cc1ccc(-c2ccccc2-c2nnn[nH]2)cc1)[C@H](C(=O)O)C(C)C [Valsartan] | 81.5 | 81
14 | CC1c2cccc(O)c2C(O)=C2C(=O)C3(O)C(O)=C(C(N)=O)C(=O)C(N(C)C)C3C(O)C21 (stereo not drawn) [Doxycycline hydrochloride] | 94.5 | 92.2
15 | OCCN(CCO)c1nc(N2CCCCC2)c2nc(N(CCO)CCO)nc(N3CCCCC3)c2n1 [Dipyridamole] | 64.1 | 41.1 (active)
16 | CCCc1nc2c(C)cc(-c3nc4ccccc4n3C)cc2n1Cc1ccc(-c2ccccc2C(=O)O)cc1 [Telmisartan] | 80 | 88.2
17 | C[C@]12CC[C@@H]3c4ccc(O)cc4CC[C@H]3[C@@H]1CCC2=O [Estrone] | 99.2 | 96.4
18 | CCOC(=O)C1=C(C)NC(C)=C(C(=O)OCC)C1c1ccccc1/C=C/C(=O)OC(C)(C)C [Lacidipine] | 97.1 | 96.5
19 | O=C1[C@H]2CCCC[C@H]2C(=O)N1CCCCN1CCN(c2nsc3ccccc23)CC1 [Perospirone] | 64.7 | 39.7 (active)
20 | CN1CCCCC1CCN1c2ccccc2Sc2ccc([S+](C)[O-])cc21 (stereo not drawn) [Mesoridazine besylate] | 88.9 | 88.7

Row | Compound | gametocyte viability (concentration: 1 µM) | gametocyte viability (concentration: 10 µM)
21 | CN(C)CCc1c[nH]c2ccc(C[C@H]3COC(=O)N3)cc12 [Zolmitriptan] | 83.8 | 81.7
22 | Nc1c2c(nc3ccccc13)CCCC2O (racemic) [Hydroxytacrine maleate (R,S)] | 101 | 93.6
23 | CN(C)[C@@H]1C(=O)C(C(=O)NCNCCCC[C@H](N)C(=O)O)=C(O)[C@@]2(O)C(=O)C3=C(O)c4c(O)cccc4[C@@](C)(O)[C@H]3C[C@@H]12 [Lymecycline] | 88.7 | 84.6
24 | CCOC(=O)c1ccc(OC(=O)CCCCCNC(=N)N)cc1 [Gabexate mesilate] | 88.8 | 92
25 | Cc1[nH]c(=O)c(C#N)cc1-c1ccncc1 [Milrinone] | 81 | 82.1
26 | Cn1c(=O)c2c(ncn2CC2OCCO2)n(C)c1=O [Doxofylline] | 86.6 | 86.7
27 | O=C1CC[C@@H](C(=O)N2CSC[C@H]2C(=O)O)N1 [Pidotimod] | 83.8 | 81.2
28 | CC(=O)OC[C@H]1O[C@@H]([S-])[C@H](OC(C)=O)[C@@H](OC(C)=O)[C@@H]1OC(C)=O.CCP(CC)CC.[Au+] [Auranofin] | 82.6 | 3.03 (active)
29 | CCN(CC)CCCC(C)Nc1ccnc2cc(Cl)ccc12 (stereo not drawn) [Chloroquine diphosphate] | 82.8 | 86.8
30 | Cn1nnc2c(C(N)=O)ncn2c1=O [Temozolomide] | 86.9 | 88.1
31 | C[C@@H](O[C@H]1OCCN(Cc2n[nH]c(=O)[nH]2)[C@H]1c1ccc(F)cc1)c1cc(C(F)(F)F)cc(C(F)(F)F)c1 [Aprepitant] | 87.7 | 75.4
32 | COc1ccccc1N1CCN(CC(O)COc2cccc3ccccc23)CC1 (stereo not drawn) [Naftopidil dihydrochloride] | 90.8 | 83.2
33 | C[C@]12CC[C@@H]3c4ccc(O)cc4C[C@@H](CCCCCCCCC[S+]([O-])CCCC(F)(F)C(F)(F)F)[C@H]3[C@@H]1CC[C@@H]2O (stereo partly drawn) [Fulvestrant] | 90.3 | 84.7
34 | CN1CCCN=C1/C=C/c1cccc(O)c1 [Oxantel pamoate] | 80.4 | 87.7
35 | N#Cc1cc(NC(=O)C(=O)O)c(Cl)c(NC(=O)C(=O)O)c1 [Lodoxamide] | 91.8 | 102
36 | O=C1c2cccc(O)c2C(=O)c2c(O)cccc21 [1,8-Dihydroxyanthraquinone] | 82.8 | 85.1
37 | Cc1cc(C(C)(C)C)c(O)c(C)c1CC1=NCCN1 [Oxymetazoline hydrochloride] | 89.6 | 90.7
38 | CC1(O)CCOC(=O)C1 (stereo not drawn) [Mevalonic-D, L acid lactone] | 86.7 | 93.8
39 | CCC(=O)OCC(=O)[C@@]1(OC(=O)CC)[C@H](C)C[C@H]2[C@H]3[C@H]([C@@H](O)C[C@@]21C)[C@@]1(C)C=CC(=O)C=C1C[C@H]3Cl [Alclometasone dipropionate] | 83.6 | 78.3
40 | CCCOc1ccc(C(=O)OCCN(CC)CC)cc1N [Proparacaine hydrochloride] | 98.5 | 105

Row | Compound | gametocyte viability (concentration: 1 µM) | gametocyte viability (concentration: 10 µM)
41 | O=C1OC(CN2CCOCC2)CN1/N=C/c1ccc([N+](=O)[O-])o1 (stereo not drawn) [Furaltadone hydrochloride] | 89.7 | 93.4
42 | O=C(O)[C@H]1/C(=C/CO)O[C@@H]2CC(=O)N21 [Potassium clavulanate] | 91.1 | 87.4
43 | CN1CCC(=C2c3ccccc3CCc3cccnc32)CC1 [Azatadine maleate] | 79.7 | 80.8
44 | CN(C)CCOC(c1ccccc1)c1ccccc1.Cn1c(=O)c2[nH]c(Cl)nc2n(C)c1=O [Dimenhydrinate] | 89 | 94
45 | CC(=O)OCC(=O)[C@@]12N=C(C)O[C@@H]1C[C@H]1[C@@H]3CCC4=CC(=O)C=C[C@]4(C)[C@H]3[C@@H](O)C[C@@]12C [Deflazacort] | 95.7 | 104
46 | COCCc1ccc(OCC(O)CNC(C)C)cc1 (racemic) [Metoprolol-(+,-) (+)-tartrate salt] | 94 | 94
47 | Cc1c(C)c2c(c(C)c1O)CCC(C)(COc1ccc(CC3SC(=O)NC3=O)cc1)O2 (stereo not drawn) [Troglitazone] | 81.7 | 76.3
48 | C=C1/C(=C\C=C2/CCC[C@]3(C)[C@@H]([C@H](C)/C=C/[C@@H](O)C4CC4)CC[C@@H]23)C[C@@H](O)C[C@@H]1O [Calcipotriene] | 79.2 | 64.3
49 | NC1CCN(c2nc3c(cc2F)c(=O)c(C(=O)O)cn3-c2ccc(F)cc2F)C1 (stereo not drawn) [Tosufloxacin hydrochloride] | 78.5 | 86.9
50 | COc1cc2nc(N3CCN(C(=O)C4COc5ccccc5O4)CC3)nc(N)c2cc1OC (stereo not drawn) [Doxazosin mesylate] | 86.5 | 63.2
51 | O=c1[nH]c(=O)n(C2CCCO2)cc1F (stereo not drawn) [Tegafur] | 82.6 | 82.6
52 | CC[C@@H]1C(=O)OC[C@@H]1Cc1cncn1C [Pilocarpine nitrate] | 98.2 | 98
53 | CC(=O)Nc1c(I)c(C(=O)N[C@H]2C(O)O[C@H](CO)[C@@H](O)[C@@H]2O)c(I)c(N(C)C(C)=O)c1I (stereo partly drawn) [Metrizamide] | 84.7 | 88.9
54 | CCCCCNC(=N)N/N=C/c1c[nH]c2ccc(OC)cc12 [Tegaserod maleate] | 88.4 | 6.12 (active)
55 | CCCCCCCCCCCCCCCC[N+](C)(C)CCN(Cc1ccc(OC)cc1)c1ncccn1 [Thonzonium bromide] | 77 | 1.76 (active)
56 | CCCCNc1c(C(=O)OCC)c(C)nc2c1cnn2CC [Tracazolate hydrochloride] | 88.5 | 76.3
57 | COc1cc2nc(N3CCN(C(=O)c4ccco4)CC3)nc(N)c2cc1OC [Prazosin hydrochloride] | 90.8 | 42.9 (active)
58 | Cc1c(C)c2c(c(C)c1O)CCC(C)(C(=O)O)O2 (stereo not drawn) [Trolox] | 88.2 | 87.5
59 | CCN(CCO)CCCC(C)Nc1ccnc2cc(Cl)ccc12 (stereo not drawn) [Hydroxychloroquine sulfate] | 83.3 | 80.8
